In the library only some 3.9% were active in any assay of this set; here they are far more common.
Anthrax LF inh2 = anthrax lethal factor protease inhibition. P15917. multiplex microsphere protease cleavage assay, LF. inhibition, % at 10 µM. actives 0.12% (n = 360,000)
Target sequence (P15917 whole entry, looked up): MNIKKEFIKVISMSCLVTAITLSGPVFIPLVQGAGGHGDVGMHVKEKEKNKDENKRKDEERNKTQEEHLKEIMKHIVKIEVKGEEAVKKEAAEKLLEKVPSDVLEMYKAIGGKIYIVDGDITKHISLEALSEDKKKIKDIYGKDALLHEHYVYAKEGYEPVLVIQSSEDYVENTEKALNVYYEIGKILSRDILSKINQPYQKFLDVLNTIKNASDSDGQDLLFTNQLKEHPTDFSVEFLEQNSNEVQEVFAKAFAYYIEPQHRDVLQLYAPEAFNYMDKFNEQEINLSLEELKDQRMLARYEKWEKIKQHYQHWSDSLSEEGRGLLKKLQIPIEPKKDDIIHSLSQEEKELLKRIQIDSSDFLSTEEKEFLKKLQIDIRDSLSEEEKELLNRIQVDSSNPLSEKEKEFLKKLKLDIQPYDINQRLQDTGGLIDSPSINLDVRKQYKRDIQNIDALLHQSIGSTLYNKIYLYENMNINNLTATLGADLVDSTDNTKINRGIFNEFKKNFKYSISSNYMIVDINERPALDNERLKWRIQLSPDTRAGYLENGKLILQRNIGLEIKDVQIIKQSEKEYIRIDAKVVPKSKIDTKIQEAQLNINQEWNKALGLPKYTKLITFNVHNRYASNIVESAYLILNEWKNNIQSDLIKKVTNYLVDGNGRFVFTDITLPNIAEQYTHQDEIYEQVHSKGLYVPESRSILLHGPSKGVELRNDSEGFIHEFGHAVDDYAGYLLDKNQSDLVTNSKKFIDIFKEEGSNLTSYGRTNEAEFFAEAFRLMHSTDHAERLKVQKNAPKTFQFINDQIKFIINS
Vc quorum ag = inducers of Vibrio cholerae quorum light production without autoinducers; V. cholerae BH1578 lux reporter, luminescence, 6 h; activation, % at 18.7 µM; actives 0.16% (n = 350,000); AID 588436; in the data active = activation mostly above about 9.7%, no sharp cut-off; inconclusive = no clear call, values can overlap the other calls; inactive = mostly below about 3.7%
BoNT-F LC inh = blocks Botulinum neurotoxin F light chain protease | Multiplex microsphere protease cleavage assay, flow cytometry | inhibition, % at 10 µM | actives 0.22% (n = 360,000) | AID 588497; in the data active = inhibition above about 35%, passing the limit was not always enough; inconclusive = no clear call, values can overlap the other calls
MazF activator = activators of E. coli MazEF toxin-antitoxin RNase | FAM/BHQ RNA-DNA oligo cleavage fluorescence, 5 h | activation, % at 20 µM | actives 0.32% (n = 350,000) | AID 504720; in the data active = activation above about 50%
BoNT-A LC inh2 = BoNT A light chain protease inhibition. multiplex microsphere protease substrate cleavage, flow cytometry. inhibition, % at 10 µM. actives 0.17% (n = 360,000). AID 588499
Autofluor counter = counter-screen for toxin protease inhibitors: compound fluorescence | actives 3.1% (n = 360,000) | compound autofluorescence counterscreen, microsphere flow cytometry; active compounds read high | fluorescence intensity (concentration not given with the values); in the data active = fluorescence intensity above about 16000; inconclusive = no clear call, values can overlap the other calls
Large screens that a line does not name were inactive. Cut-off read from the data, not from the text of the source, unless noted: active = inhibition above about 30%; inconclusive = no clear call, values can overlap the other calls; inactive = below that.

Cc1c(NC(=O)c2ccccc2N)cccc1C(=O)O	Autofluor counter 20340
CCc1nc(SCC(=O)N2CCN(c3ccccc3)CC2)c2oc3ccccc3c2n1	Autofluor counter 17485
O=C(O)C1C(c2ccccc2)C(C(=O)OCCCO)C1c1ccccc1 (centres undefined)	Autofluor counter 22890
O=C(O)c1ccc(OCCN2CCCC2=O)cc1	Autofluor counter 19644
CC(=O)Nc1ccc(S(=O)(=O)N2CCN(CC(O)COc3ccc4ccccc4c3)CC2)cc1 (centres undefined)	BoNT-A LC inh2 inconclusive, Autofluor counter 23688
Cc1ccc(CN=c2c([N+](=O)[O-])nn(-c3ccc(Cl)cc3)n2O)cc1	none
CC(=O)c1ccc(NC(=O)Nc2ncn(Cc3cccc(C)c3)n2)cc1	none
C=CCn1c(N)c(C(=O)NCc2cccnc2)sc1=S	none
O=C(CSc1nccc(=O)[nH]1)c1ccccc1Br	Autofluor counter 16683
O=c1[nH]c(=O)n(C2CCCCCC2)c(O)c1C=NC1CCN(Cc2ccccc2)CC1	Vc quorum ag 38.3
Cc1ccccc1NC(=O)Cc1nnc(SCC(=O)c2ccc(Br)cc2)n1C	BoNT-A LC inh2 inconclusive, Autofluor counter 18692
S=c1[nH]nc(CSc2nc3ccccc3s2)n1Cc1ccccc1	none
CN(C)CCOCCSc1ccc(Cl)cc1	Autofluor counter 23961
O=C(NC1=NCCS1)c1cc2ccccc2o1	Autofluor counter 20997
CN(C)c1ccc(CNC(=O)C2Cc3c(-c4ccccc4Oc4ccccc4)ccnc3O2)cc1 (centres undefined)	none (no result: MazF activator)
CN1C(=O)C(=Cc2ccc(N3CCCCC3)o2)C(=O)N(C)C1=S	BoNT-F LC inh 100
COc1ccccc1/C=C1/C(=O)N(c2ccccc2)N=C1C	none
COc1ccccc1Cc1noc(C(C)(C)NC(=O)c2ccccc2)n1	Autofluor counter 17677
O/N=C(/c1ccccc1)c1cc2cc(Br)cc(Br)c2o1	Anthrax LF inh2 30.5
CCC(=O)Nc1ccc(-c2nnc(SCC(=O)Nc3nccs3)n2C)cc1	Autofluor counter 19859
COc1ccc(C(=O)Nc2ccc(N3CCN(Cc4ccccc4)CC3)cc2)cc1	none
Nc1ccccc1-c1nnn(CC(=O)Nc2ccc3c(c2)OCCO3)n1	none
CCOc1ccc(N(C)C(=O)CCc2nnc3ccc(N4CCC5(CC4)OCCO5)nn23)cc1	none
O=C1CCCC/C1=C/Nc1ccc2c(c1)OCO2	Autofluor counter 16302
Cc1ccc(N2CCN(S(=O)(=O)N(C)C)CC2)cc1C	none
Cc1ccc(S(=O)(=O)CCN2C=CC(C(F)(F)F)=NCC2)cc1	BoNT-F LC inh inconclusive
Cc1cc(C)nc(N2CCC(C(=O)NCCc3ccc(F)cc3)CC2)n1	BoNT-A LC inh2 inconclusive, Autofluor counter 26052
O=C(NCCc1ccccc1)c1ccc(CS(=O)(=O)Cc2ccccc2F)o1	Autofluor counter 18882
Cc1ccc(C(=O)/C=C\C(=O)c2ccc(C)cc2)cc1	none
O=C(NC1=NCCS1)c1ccccc1	none
CCN(c1cccc(C)c1)S(=O)(=O)c1cccc(C(=O)O)c1	Autofluor counter 23200
Cn1c(O)c(N=Nc2ccccc2)c2ccccc21	none
c1ccc(Cn2c(Cn3c(-c4cnccn4)nc4ccccc43)nc3ccccc32)cc1	none (no result: Vc quorum ag, MazF activator)
Cc1nn(C(C)C(=O)N2CCCC2)c(=O)c2nn(-c3ccccc3)c(C)c12 (centres undefined)	none
c1ccc2c(c1)C1=NCCN1c1ccccc1-2	none
COC(=O)c1[nH]c(C)c(/C(O)=C2\C(=O)C(=O)N(CCN(C)C)C2c2cccs2)c1C (centres undefined)	Autofluor counter 20496
CN(C)c1ccnc(Oc2ccccc2)c1C#N	none
COc1ccccc1NCC(=O)N/N=C(\C)c1ccc(Br)s1	none
CCOC(=O)c1cc(C(=O)OCC)c(=O)[nH]c1SCc1ccccc1	none
CC(C)Nc1nc(NC(C)C)nc(NS(=O)(=O)c2ccc(N)cc2)n1	Autofluor counter inconclusive (no result: Vc quorum ag)
COc1ccc2ccccc2c1CN1CCN(Cc2ccccc2)CC1	none
Cn1c(O)c(N=Nc2ccc(F)cc2)c2ccccc21	MazF activator 337
Cc1ccccc1-c1n[nH]nc1C1=CC(=O)CC(C)(C)C1	none
CSc1nnc(N2C(=O)C(O)=C(C(=O)c3ccco3)C2c2ccccc2F)s1 (centres undefined)	none
CC(C)CCNC(=O)c1cnn2c(C(F)(F)F)cc(-c3ccco3)nc12	Autofluor counter 19781
Cc1ccc(-c2ccc(S(=O)(=O)N3CCN(C)CC3)cc2)cc1	Autofluor counter 21880
Cc1ccc(CSc2nnc(CC(=O)Nc3ccc(C)cc3)n2C)cc1	Autofluor counter 19547
Cc1cnn(C2CCN(C)CC2)c1N	Autofluor counter 16760
O=C(COc1ccc(Cl)cc1)Nc1nc(-c2ccc(S(=O)(=O)N3CCOCC3)cc2)cs1	BoNT-A LC inh2 inconclusive, Autofluor counter 22761
C=CCn1c(Cc2ccc(OC)cc2)nnc1SCC(N)=O	Autofluor counter 22116
Cc1cccnc1NC(=O)Nc1cccs1	BoNT-A LC inh2 inconclusive, Autofluor counter 22281
Cc1cc(O)c(C(=O)Nc2cccc(Cl)c2)c(=O)n1C	none
Cn1ccnc1C1CCCCN1C(=O)c1cc(COc2ccc(F)cc2F)on1 (centres undefined)	none
CCN(CC)S(=O)(=O)c1cccc(NC(=O)COC(=O)c2ccc(Br)o2)c1	none
Cc1cc2ncn(/N=C/c3ccc(-c4ccccc4)o3)c2cc1C	Autofluor counter 21563
COc1ccc(NC(=O)C(CC(=O)O)Cc2ccccc2)cc1 (centres undefined)	Autofluor counter 22396
O=P(CCc1ccccc1)(c1ccccc1)c1ccccc1	none
CC(C)N(Cc1nc(-c2ccccc2)no1)C(=O)Cc1ccccc1	none
Cn1cc(C=C(C#N)C#N)c2ccccc21	MazF activator 154.2
COc1ccc(CC(=O)Nc2ccc(S(=O)(=O)Nc3nc(C)cc(C)n3)cc2)cc1	Autofluor counter 19652
COc1ccc(CN2C(=O)CC(=O)NC2=S)cc1	none
Cc1ccc(NC(=O)c2c(C(F)(F)F)nn(C)c2Cl)cc1C	BoNT-A LC inh2 inconclusive, Autofluor counter 19260
Cc1cc(C)cc(N=c2c([N+](=O)[O-])nn(-c3cccc(Cl)c3)n2O)c1	Autofluor counter 22853
Cc1ccc(S(=O)(=O)N2CCN(S(=O)(=O)N(C)C)CC2)cc1	none

Bioassay records: PubChem, several laboratories
